# Shown are actives, neighbours in structure and some others; about 4.8% of the full set was active somewhere.
# DAX1 inh-1 – inhibits human nuclear receptor DAX1. 340,000 compounds, 0.99% hits. AID 504766. HEK293 Gal4-DAX1 luciferase reporter, luminescence. inhibition, % at 6.75 µM;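 active means inhibition above the mean over all tested compounds plus 3 SD, cut at about 4.2% in these data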;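 further: 0% = DAX1-transfected cells with DMSO and 100% = empty-vector control cells with DMSO; inhibition shows as a rise in luminescence from relieved DAX1 repression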
# Target sequence (P51843 207-470 limits assumed): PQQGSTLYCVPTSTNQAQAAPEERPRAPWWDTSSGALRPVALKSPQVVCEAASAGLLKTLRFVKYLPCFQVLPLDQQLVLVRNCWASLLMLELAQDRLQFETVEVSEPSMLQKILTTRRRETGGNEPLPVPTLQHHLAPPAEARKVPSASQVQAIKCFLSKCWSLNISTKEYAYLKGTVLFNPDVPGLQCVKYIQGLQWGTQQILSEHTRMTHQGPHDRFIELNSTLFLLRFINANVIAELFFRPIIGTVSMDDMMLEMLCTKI
# hgDAF-12 ag – activates the H. glycines DAF-12 receptor ligand-binding domain. 370,000 compounds, 1.8% hits. AID 687014. activation, % at 6.8 µM. HEK293 GAL4-hgDAF12 UAS-luciferase reporter, agonist luminescence; normalized to butyrate control;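 active means activation above a cutoff set at the mean of all screened compounds plus 3 SD, cut at about 10% in these data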;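 further: 0% = DMSO wells and 100% = sodium butyrate wells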
# hcDAF-12 act – H. contortus DAF-12 activation, primary screen; AID 652067; HEK293 hcDAF-12 lit1-tk-luc reporter, luminescence; 0% DMSO, 100% Δ7-dafachronic acid; 370,000 compounds, 1.4% hits; activation, % at 6.8 µM;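 active means activation above the mean of all tested compounds plus 3 SD, cut at about 5.5% in these data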;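 further: 100% = response to 3 µM Δ7-dafachronic acid high control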
# ssDAF12 agonist – S. stercoralis DAF-12 activation, primary screen. HEK293 ssDAF-12/GRIP1 lit1-tk-luc reporter, luminescence; % of 3 µM dafachronic acid response. activation, % at 6.8 µM. 370,000 compounds, 1% hits;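 active means activation above the mean over all tested compounds plus 3 SD, cut at about 0.9% in these data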;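 further: 0% = DMSO-only wells and 100% = 3 µM delta7-dafachronic acid wells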
# SMARCA2 act – increases SMARCA2 function in MMTV reporter cells | MG213 cells, MMTV-luciferase reporter, dexamethasone, overnight | activation, % at 9.1 µM | 370,000 compounds, 1% hits | AID 652017; in the data active means activation above about 7.8%;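 further: 0% = vehicle wells and 100% = reference activator wells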
# DAX1 inh-2 – DAX1 (NR0B1) inhibition, primary screen; HEK293T StAR-luciferase reporter, SF-1/DAX-1 repression relief; inhibition, % at 6.8 µM; 370,000 compounds, 1.1% hits; AID 652010;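 active means inhibition above the mean over all tested compounds plus 3 SD, cut at about 3.6% in these data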;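 further: 0% = DAX-1 cells with DMSO and 100% = cells lacking DAX-1 with DMSO; higher inhibition means more luminescence from relief of DAX-1 repression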
# The depositor's hits bear a star; . = no result given.
SMILES,DAX1 inh-1,hgDAF-12 ag,hcDAF-12 act,ssDAF12 agonist,SMARCA2 act,DAX1 inh-2
CC(C)N1C(=O)CCC1C(=O)NCc1ccco1 (configuration not stated),1,-3,-2,-2,-2,-1
CN(C)Cc1nnnn1-c1ccccc1,4.9*,-2,0,-1,-4,0
CC(=O)C1C(c2cn(-c3ccccc3)nc2-c2cccs2)NC(=O)NC1(O)C(F)(F)F (configuration not stated),0,.,.,.,.,.
CC(C)(C)NC(=O)C(c1cccnc1)N(C(=O)c1ccc(Cl)nc1)C1CCCC1 (configuration not stated),0,0,-1,-1,-1,0
c1ccc2oc(-c3ccn[nH]3)cc2c1,5.9*,6,5,-1,4,1
c1ccc(-n2cnnc2SCc2nc3ccccc3s2)cc1,3,7,5,1.0*,4,1
COc1ccc2c(c1)C(C)=CC(C)(C)N2S(=O)(=O)c1ccc(Br)cc1,0,-6,1,-1,0,-1
Nc1nonc1C(=O)N/N=C/c1ccc(-c2cccc([N+](=O)[O-])c2)o1,2,0,0,-1,-1,1
CCOC(=O)C1CCN(C(=O)c2cc3cc4ccc(OC)cc4nc3o2)CC1,-1,7,1,-1,7,3.8*
COc1ccc(CNC(=O)C2CCCN(S(=O)(=O)c3ccc4c(c3)C(C)(C)C(=O)N4C)C2)cc1 (configuration not stated),2,-1,-2,-2,-1,0
NC(=O)c1cc(N)ccc1N1CCCC1,0,-1,-2,-1,-1,0
O=C(CSc1ccc(-c2ccccc2)nn1)N1CCCCC1,1,7,5,1.0*,1,2
Cc1ccc([C@H]2C[C@@H](n3cc(C4CC4)nn3)[C@H](O)CN2C(=O)c2cccs2)cc1,0,-1,-3,-1,-2,1
Cc1nnc(SC(C)C(=O)Nc2ccc3ccccc3c2)[nH]c1=O (configuration not stated),2,4,6,1.3*,2,0
O=C1OCC2=C1C(c1ccc(Cl)cc1)CC(=O)N2c1ccc(F)cc1 (configuration not stated),-1,6,0,-1,-2,-1
O=C(NCCc1ccccc1)c1c[nH]c2c(F)cccc2c1=O,2,7,5.6*,0,2,0
O=C(c1cccs1)N(CCN1CCCCC1)CC1CCCN(C2CCCC2)C1 (configuration not stated),0,8,3,0.9*,2,0
Cc1cc(Br)ccc1NC(=O)CN(C)Cc1cccs1,0,2,-1,-1,-2,0
CN1C(=O)/C(=C/c2ccc(O)c([N+](=O)[O-])c2)N(C)C1=S,4.2*,3,0,-1,1,1
Cc1ccc(S(=O)(=O)N2CCc3ccccc3C2)cc1C,-1,1,-2,-1,-3,0
Cc1ccc2[nH]c(SCC(=O)N3CCOCC3)nc2c1C,3,9,5.7*,0,4,0
Cc1ccnc(NC(=O)CCCNC(=O)c2ccc(Cl)cc2)c1,1,8,1,0,2,4.0*
CCOC(=O)c1sc(NC(=O)Nc2cccc(Cl)c2)cc1C,1,10,1,1,-4,1
O=C(N/N=C/c1sc(=O)[nH]c1-[n+]1ccccc1)c1ccccc1[O-],-1,1,1,-1,-2,1
O=C(NNC(=O)c1ccccn1)c1ccc(OC(F)F)cc1,1,4,2,-1,2,1
SMILES,DAX1 inh-1,hgDAF-12 ag,hcDAF-12 act,ssDAF12 agonist,SMARCA2 act,DAX1 inh-2
COC(=O)N/N=C/c1cc([N+](=O)[O-])cc(Br)c1O,2,0,-1,-1,-6,0
O=C(/C=C/c1ccc(OC2CSC2)cc1)c1ccccc1,0,0,1,0,4,0
CCN(CC)C(=O)c1sc2nc(-c3ccc(OC)cc3)cn2c1C,1,13*,2,-1,3,4
FC(F)(F)c1ccccc1Cc1c(-c2ccccc2)nc2ccc(Cl)cn12,.,6,2,0,4,1
Cc1occc1C(=O)Nc1ccc2c(c1)OCO2,1,6,1,0,-1,1
N#C/C(=C\c1ccc(N2CCOCC2)c([N+](=O)[O-])c1)c1nc2ccccc2[nH]1,-2,3,-1,-2,-2,0
COCCn1c(SCC(=O)N2CC(C)OC(C)C2)nc2c([nH]c3ccccc32)c1=O (configuration not stated),0,4,5.9*,0,-2,1
Cc1ccccc1NC(=O)c1c(C)[nH]c(=S)c(C#N)c1-c1ccco1,1,-1,2,-1,-3,0
O=C1c2ccccc2NC(c2ccccn2)N1c1ccc(Cl)cc1 (configuration not stated),2,8,6.2*,-1,1,0
CCN1CCN(S(=O)(=O)c2ccc(C(=O)Nc3sc4c(c3C(N)=O)CCN(CC)C4)cc2)CC1,-1,2,0,0,0,0
CCCCCc1nnc(NC(=O)OCCC)s1,0,0,-2,-1,3,0
C[C@@H]1CN([C@@H](C)CO)C(=O)c2cc(-c3cccnc3)cnc2O[C@H]1CN(C)C(=O)c1cccc(F)c1,6.5*,0,0,0,5,0
N#Cc1ccc(Oc2nc(C(N)=O)cc(-c3ccccc3)n2)cc1,-1,2,0,-1,-2,0
CC1(C)CC(N=c2cc(-c3ccccc3)oc3ccc(Cl)cc23)CC(C)(C)N1,5.9*,4,-1,-1,1,0
CN(C)S(=O)(=O)N1CCCC(C(=O)c2ccc(-c3ccccc3)cc2)C1 (configuration not stated),4.3*,-1,0,-2,-4,0
N#CC1=C(N)n2c(s/c(=C\c3ccco3)c2=O)=C(C#N)C1c1ccco1 (configuration not stated),1,0,3,1.6*,1,0
COc1ccc(C(=O)/C=C/c2ccccc2OC)c(OC(=O)c2ccc([N+](=O)[O-])cc2)c1,-1,0,2,0,0,0
CC(=O)Nc1ccc(N=NN2CCOCC2)cc1,-1,2,-1,-1,1,0
Cc1cccc(-n2c(Cc3cc(=O)[nH]c(=O)[nH]3)nnc2SCC(=O)N2CCc3ccccc32)c1,1,3,6.2*,-1,1,0
Cc1ccc2[nH]c(C)cc(=S)c2c1,0,-1,-3,-2,4,0
COc1ccc(-c2csc(-c3ccc(O)cc3)n2)cc1,-3,13*,2,0,2,-2
COC(=O)c1cc2c(c3c4ccccc4n(S(=O)(=O)c4ccccc4)c13)C(=O)N(C)C2,.,-1,3,0,-5,-1
C/C(=N\NC(=O)c1ccccc1F)c1ccc2c(c1)Nc1ccccc1S2,0,11*,0,-1,0,1

# Screening results as filed in PubChem.
